Source: PubChem
nsP2pro inh: blocks chikungunya virus nsP2 protease peptide cleavage; Q8JUX6; FRET peptide cleavage, nsP2pro, fluorescence 1 h; Potency, µM (series often up to 24.9 µM), for inactives: at the highest dose activity change, negative = inhibition, hits mostly inhibitors; 1.1% of 31,000 active; AID 1964107; also: nearly all actives have a fitted effect of over 60% in size
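Purified recombinant nsP2pro (150 nM final) in 10 mM Tris-HCl pH 8.0 with 0.01% Tween 20 was preincubated 15 min at room temperature with compound (7 concentrations, up to 25 uM). FRET peptide 2 substrate (2.5 uM final) was then added; fluorescence was read after 1 h.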
nsP2 cell sec: cell-based CHIKV nsP2 protease inhibition, secondary | shares compounds with nsP2pro inh | cell-based CHIKV nsP2 protease reporter assay | Potency, µM (highest dose often 51.1 µM), for the others: at the top dose activity change, negative = inhibition, usual class: inhibitors | 10% of 450 active; also: nearly all actives have a fitted effect of over 70% in size
CHIKV NSP2 FL: full-length CHIKV NSP2 protease inhibition, selectivity. Potency, µM (series often up to 50.7 µM), without a hit: at the highest dose activity change, negative = inhibition, most hits filed as inhibitors. Full-length CHIKV NSP2 protease enzymatic counterscreen. 39% of 410 active. shares compounds with nsP2pro inh; also: nearly all actives have a fitted effect of over 65% in size
Furin counter: inhibits human furin in a CHIKV nsP2 protease selectivity counterscreen; shares compounds with nsP2pro inh; Recombinant human furin enzymatic counterscreen, fluorogenic substrate; Potency, µM (series often up to 50.6 µM), inactives show top-dose activity change, negative = inhibition, most hits filed as inhibitors; 6% of 410 active; AID 1964102
nsP2 NS23 pep: nsP2pro inhibition on native NS2/3 peptide substrate | Purified CHIKV nsP2 protease, endogenous NS2/3 peptide cleavage | Potency, µM (doses to about 51 µM), without a hit: at the highest dose activity change, negative = inhibition, actives largely listed as inhibitors | shares compounds with nsP2pro inh | 34% of 410 active; also: nearly all actives have a fitted effect of over 55% in size
Papain counter: inhibits papain in a CHIKV nsP2 protease selectivity counterscreen; shares compounds with nsP2pro inh; purified papain protease activity, enzymatic inhibition; Potency, µM (titrated, usually from 51 µM), without a hit: top-dose activity change, negative = inhibition, actives largely listed as inhibitors; 5% of 410 active; AID 1964104
nsP2pro confirm: CHIKV nsP2 protease inhibition, confirmatory qHTS; Potency, µM (top dose mostly 25.5 µM), for inactives: at the top dose activity change, negative = inhibition, hits mostly inhibitors; CHIKV nsP2 protease enzymatic activity, qHTS; shares compounds with nsP2pro inh; 43% of 410 active; also: nearly all actives have a fitted effect of over 75% in size
HCV NS3 4A cs: HCV NS3/4A protease inhibition, counterscreen | AID 1964106 | HCV NS3/4A protease biochemical counterscreen | Potency, µM (top dose mostly 50.9 µM), usual class: inhibitors | shares compounds with nsP2pro inh | 20% of 410 active; also: nearly all actives have a fitted effect of over 55% in size
Active calls of the source: *; i = inactive; ? = inconclusive; [ ] = dose if it differs, or a comment. This excerpt belongs to a sample that is enriched for hits. Calls follow the shape of the full dose curve. % is scaled to controls: 0 for no effect and ±100 for the full control effect; potency is read from the fitted curve at half-maximal effect.

SMILES	nsP2pro inh	others
CC(=O)NCCCC(=O)N1CCC2(CC1)CN(S(C)(=O)=O)Cc1ccccc1O2	-16%
CCOC(=O)c1cnc(N2CC3CCC(C2)N3CC(F)(F)F)s1	-9%
COc1cccc(-c2csc(NC(=O)c3ccncc3NS(=O)(=O)c3ccc(C)cc3)n2)c1	i
CC(C)=CCC[C@](C)(O)[C@H]1CC[C@]2(C)[C@@H]1[C@H](O)CC1[C@@]3(C)CC[C@H](O)C(C)(C)C3[C@@H](O[C@@H]3O[C@H](CO)[C@@H](O)[C@H](O)[C@H]3O[C@@H]3OC[C@@H](O)[C@H](O)[C@H]3O)C[C@]12C (some centres undefined)	-10%[10 µM]
Cc1cc(NCc2ccc(NC(=O)Cc3ccc(Cl)c(Cl)c3)cc2)no1	i
Cc1nncn1C1CN(S(=O)(=O)c2ccc3c(c2)CCC3)C1	0%
O=C(NCc1c(F)cc(F)cc1F)c1cn2c(c(O)c1=O)C(=O)N1C3CCC(C3)OC1C2 (centres undefined)	38%
COc1ccc(-c2c(Cl)ncn2-c2ccc(S(N)(=O)=O)cc2)cc1F	-4%
CCC(=C(c1ccc(OCCN2CCCC2)cc1)c1ccc(OCCN2CCCC2)cc1)c1ccccc1	93%
CC(=O)NCCCCn1c2c(c3ccccc31)C(=O)NCC2	-19%
O=S(=O)(c1ccccc1)n1nc(-c2ccccc2)nc1NCc1ccc(Cl)cc1	-10%
C#CCOc1ccc(-c2nnc3n2N=C(c2ccc(OC)c(OCC(C)=O)c2)CS3)cc1	-4%
C(#Cc1nc2ncccc2nc1OCCN1CCCC1)c1ccccc1	7µM*	nsP2 cell sec=?;CHIKV NSP2 FL=18µM*;Furin counter=23µM*;nsP2 NS23 pep=16µM*;Papain counter=98%;nsP2pro confirm=8µM*;HCV NS3 4A cs=i
COc1ccc(NC(=S)N2CCN(c3cccc(C(F)(F)F)c3)CC2)nc1	-13%
Cn1nnnc1Sc1ncnc2scc(Br)c12	i
COc1ccc(NS(=O)(=O)c2ccc(C)cc2)cc1C(=O)Nc1nc(-c2ccccc2)cs1	-10%
c1csc(CCNc2ncnc3ccc(-c4ccc5c(c4)OCO5)cc23)c1	-10%
S=C(SSC(=S)N1CCCCC1)N1CCCCC1	2.5µM*	nsP2 cell sec=13µM*;CHIKV NSP2 FL=15µM*;Furin counter=-2%;nsP2 NS23 pep=16µM*;Papain counter=-25%;nsP2pro confirm=3.6µM*;HCV NS3 4A cs=i
CC(=O)OC[C@@]12C(=O)C[C@@H](C)[C@]3(C[C@@H](c4ccoc4)O[C@H]3OC(C)=O)[C@H]1CCC[C@]21CO1	12%[10 µM]
Cc1cn([C@H]2C[C@H](N[S+](=O)([O-])Cc3cccc(Cl)c3)[C@@H](CO)O2)c(=O)[nH]c1=O	-6%
CCOC(=O)c1c(NC(=O)COc2ccccc2)sc(C(C)=O)c1C	20%
CC(=O)OC[C@@]12C(=O)C[C@@H](C)[C@]3(C[C@@H](c4ccoc4)OC3=O)[C@H]1CC[C@H](OC(C)=O)[C@]21CO1	-20%[10 µM]
COc1ccc2cc(CNc3ccccc3)c(=O)n(CC(=O)Nc3ccc(C(C)=O)cc3)c2c1	-10%
C/C(=C\c1ccc(F)cc1)C1Nc2cccc3cccc(c23)N1	i
Cc1ccc(Cl)cc1N1CCN(CCNC(=O)Nc2ccc(Cl)cc2)CC1	-13%
SMILES	nsP2pro inh	others
C[N+](C)(C)C1CCC(CC2CCC([N+](C)(C)C)CC2)CC1 (centres undefined)	-2%
CC(C(=O)O)c1ccc(CC2CCCC2=O)cc1 (centres undefined)	-2%
Cc1c(Cl)cccc1NC(=O)Cn1c(CCC(=O)O)ccc1-c1cccs1	6%
Cc1cc(C)cc(C(=O)Nc2cc(C(F)(F)F)ccc2N2CCN(c3ccccc3)CC2)c1	-17%
c1ccc(-c2cnc(Nc3ccc(OCCN4CCCC4)cc3)s2)cc1	127%
C[C@@H](OC(=O)/C=C/c1ccc(O)cc1)C1=C[C@]2(C=C[C@@H]3C(C(=O)O)=CO[C@@H](O[C@@H]4O[C@H](CO[C@@H]5O[C@H](CO)[C@@H](O)[C@H](O)[C@H]5O)[C@@H](O)[C@H](O)[C@H]4O)[C@@H]32)OC1=O	21%[10 µM]
O=NCc1ccc([N+](=O)[O-])o1	-23%
CC(=O)Nc1ccc(NC(=O)c2nc(S(=O)(=O)Cc3ccc(F)cc3)ncc2Cl)cc1	?	nsP2 cell sec=2.3µM*;CHIKV NSP2 FL=?;Furin counter=2%;nsP2 NS23 pep=4.6µM*;Papain counter=-7%;nsP2pro confirm=5µM*;HCV NS3 4A cs=i
CC(=O)NCCNC(=O)C1CCCN(S(=O)(=O)c2ccccc2)CCC(=O)NCC1 (centres undefined)	-16%
Cc1cc(NC(=O)Nc2nnc(-c3cccnc3)s2)ccc1Cl	2%
CCCS(=O)(=O)c1ncc(Cl)c(C(=O)N(Cc2ccccc2)Cc2ccco2)n1	5.6µM*	nsP2 cell sec=4.6µM*;CHIKV NSP2 FL=18µM*;Furin counter=-13%;nsP2 NS23 pep=6.5µM*;Papain counter=-1%;nsP2pro confirm=4.5µM*;HCV NS3 4A cs=?
Cc1ccc(C)c(-c2cc(C(F)(F)F)nn2-c2ccc(S(N)(=O)=O)cc2)c1	8%
CC(C)COc1ccc(-c2ccc(=O)n(CC(=O)NCCc3ccccc3)n2)cc1	i
O=C(NCc1cccs1)c1cc2nc(-c3ccco3)cc(C(F)(F)Cl)n2n1	5.6µM*	nsP2 cell sec=14%;CHIKV NSP2 FL=-3%;Furin counter=-16%;nsP2 NS23 pep=-19%;Papain counter=-2%;nsP2pro confirm=-16%;HCV NS3 4A cs=i
CNC(=O)c1cc(C)nc2onc(C3CCCN(C(=O)Cc4ccc(OC)cc4)C3)c12 (centres undefined)	-8%
C[C@@]12CCC(=O)C[C@@H]1C[C@H](OC(=O)Nc1ccccc1)CC2	-2%
C/C(=C\c1csc(C)n1)[C@@H]1C[C@@H]2O[C@]2(C)CCC[C@H](C)[C@H](O)[C@@H](C)C(=O)C(C)(C)[C@@H](O)CC(=O)N1	-1%
CC(C)S(=O)(=O)Nc1ccc(F)c(C(=O)c2c[nH]c3ncc(-c4cccnc4)cc23)c1F	142%
CCCNC(=O)CN1CCN(c2ccc(NC(=O)c3ccc(OC)cc3)cc2C(=O)O)CC1	4.5µM*	nsP2 cell sec=?;CHIKV NSP2 FL=4.1µM*;Furin counter=?;nsP2 NS23 pep=13µM*;Papain counter=2%;nsP2pro confirm=7.1µM*;HCV NS3 4A cs=2.9µM*
O=C(O)C(S)C(S)C(=O)O (centres undefined)	8.8µM*	nsP2 cell sec=3%;CHIKV NSP2 FL=?;Furin counter=-9%;nsP2 NS23 pep=?;Papain counter=?;nsP2pro confirm=?;HCV NS3 4A cs=i
Cc1ccc(C(=O)N2CCC(N3C(=O)c4c(c(C)nn4-c4ccccc4)C3C)CC2)cc1 (centres undefined)	i
CCSc1ncc(Cl)c(C(=O)N(Cc2ccccc2)Cc2ccco2)n1	-17%
Cc1cn([C@H]2C[C@H](N[S+](=O)([O-])Cc3ccc([N+](=O)[O-])cc3)[C@@H](CO)O2)c(=O)[nH]c1=O	-9%
COc1ccc(S(=O)(=O)ON=C2C=C(C)C(=O)C(C)=C2)cc1	?	nsP2 cell sec=2.2µM*;CHIKV NSP2 FL=?;Furin counter=-11%;nsP2 NS23 pep=6.5µM*;Papain counter=9.2µM*;nsP2pro confirm=?;HCV NS3 4A cs=i
